# HSP90 inh = blocks HSP90-mediated luciferase refolding in reticulocyte lysate; Rabbit reticulocyte lysate, luciferase refolding luminescence, 3 h; inhibition, % at 5.6 µM; 0.91% of 290,000 active; AID 1789;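 active means inhibition above the screen-wide mean plus 3 SD, computed separately per campaign, cut at about 16% in these data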;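 further: 0% = DMSO wells and 100% = 60 µM geldanamycin wells; inhibitors lower the luminescence because luciferase stays unfolded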
# TROY NFkB inh = blocks TROY-dependent signaling in reporter cells | Q293 LMP1-TROYcd NF-kB luciferase reporter, 4 h | inhibition, % at 10 µM | 0.98% of 360,000 active | AID 1347056;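 active means compounds whose plate-normalised and pattern-corrected inhibition of the luciferase reporter signal at the single screening dose is 50% or more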
# TWEAK-Fn14 inh = inhibitors of TWEAK-Fn14 interaction signaling; TWEAK-stimulated Fn14 reporter cells, luciferase luminescence, 8 h; inhibition, % at 10 µM; 2% of 360,000 active; AID 1159606; in the data active means inhibition above about 50%
# HSF1 activator = increases HSF-1 driven luciferase reporter signal | NIH3T3-HGL HSF-1 luciferase reporter, MG132, 8 h; 100% = twice DMSO control signal | activation, % at 9 µM | 1.7% of 300,000 active;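 active means mean replicate activation of at least 50% with a set share of replicates each reaching 50%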;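 further: 0% = median of the neutral control wells and 100% = twice that signal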
# HSF1 inhib = HSF1 inhibition; 0.77% of 300,000 active; NIH3T3-HGL HSE-luciferase, MG132-induced, luminescence 8 h; active compounds read low; activity change, negative = inhibition, % at 7.5 µM (by protocol);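 active means more than half of replicate wells show activity change below -50%, luminescence cut by over half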;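 further: luciferase reports HSF-1 transcriptional activity via heat shock element; 0% = median of DMSO wells and -100% = zero luminescence signal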
# LMP1 NFkB inh = Epstein-Barr LMP1 NF-kappaB reporter inhibition; LMP1-induced NF-kappaB luciferase reporter cells, luminescence; inhibition, % at 12.5 µM; 0.69% of 350,000 active; in the data active means inhibition above about 41%;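 further: 0% = neutral control wells and 100% = reference inhibitor control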
# Numbers without * were called inactive; ? = inconclusive; · = not tested or not shown. Only some compounds are listed: those with a hit (about 4.7% of all), similar ones and a draw of the others.
SMILES,HSP90 inh,TROY NFkB inh,TWEAK-Fn14 inh,HSF1 activator,HSF1 inhib,LMP1 NFkB inh
COc1ccc(/C=C/C(=O)c2ccc(OC)cc2OC)c(OC)c1,3.7,-35.0,-9.6,33.7,17.5,-0.8
COC(=O)c1ccc(NC(=O)Nc2ccccc2F)cc1,7.5,-7.3,22.2,70.2*,35.1,-34.5
C[C@@H]1CN([C@H](C)CO)C(=O)c2cc(Br)cnc2O[C@H]1CN(C)C(=O)Nc1ccccc1F,·,-8.8,-1.5,·,·,-5.3
COc1ccc(CN(C)C(=O)/C=C/[C@H]2O[C@@H](n3cnc4c(N)ncnc43)[C@H](O)[C@@H]2O)cc1OC,·,-3.4,-12.7,·,·,·
CCCC(=O)N1CCC1(C)C(=O)NS(=O)(=O)c1cc2c(cc1C)CCCS2(=O)=O (stereo not given),·,0.8,-6.8,·,·,·
COc1ccc(NC(=O)C2(C)Cc3c(-c4cccc(C(N)=O)c4)ccnc3O2)cc1 (stereo not given),·,2.2,-7.7,·,·,·
CC1CCC(NC(=O)c2[nH]c(C(F)(F)F)nc2-c2ccccc2)CC1 (stereo not given),·,17.8,-7.5,·,·,·
CC(C)Oc1ccc2ccccc2c1CNC[C@H]1O[C@@H](n2ccc(N)nc2=O)[C@H](O)[C@@H]1O,·,2.1,14.8,·,·,-4.8
COc1ccc(C(C)N2CC34C=CC(O3)C(C(=O)O)C4C2=O)cc1 (stereo not given),-2.4,-2.1,-5.7,-69.3,-64.2*,-7.9
CCc1cc(-c2[nH]ncc2-c2ccc(OC)cc2)c(O)cc1O,0.7,48.8,64.0*,-31.8,-34.5,10.1
O=C(COc1ccccc1)Nc1cccc(-c2nnc(-c3ccccc3)o2)c1,·,-0.7,36.9,36.0,18.5,-8.7
Cc1ccc2oc(NC3=NC4(CCCC4)C4=C(CCCC4=O)N3)nc2c1,·,9.4,51.7*,·,·,·
COc1ccc(-c2nc3c(Cl)cc(C(F)(F)F)cn3c2Cc2ccsc2)cc1OC,·,7.7,2.8,·,·,·
CCCCOC(=O)C1=C(C)NC(=O)NC1c1ccc(OC)cc1 (stereo not given),5.2,7.5,-9.2,-2.6,-1.5,-7.0
CC(=O)/C(=N\Nc1ccc(Cl)cc1)Sc1nnc(-c2ccccc2)n1-c1ccccc1,-4.4,14.0,4.1,-62.4,-55.2*,9.7
Fc1cccc2sc(Nc3nnc(-c4ccccc4)o3)nc12,-1.4,-47.2,103.2*,72.5*,48.6,-4.1
CCCN1C(=O)S/C(=C\c2ccc(N3CCOCC3)cc2C)C1=O,7.6,·,·,·,·,·
CCN(CC)CCCNc1ncnc2scc(-c3ccc(F)cc3)c12,-0.5,-48.4,4.5,23.9,-1.0,-3.6
COc1ccc(CCNC2=C(Cl)C(=O)N(CCc3ccc(OC)c(OC)c3)C2=O)cc1OC,-1.2,11.4,51.4*,2.9,-1.3,-2.4
CNC(=O)COC(=O)c1ccccc1C(=O)c1ccc(Cl)c([N+](=O)[O-])c1,-1.5,73.8*,101.0*,?,?,7.5
Cc1cccc(NC(=O)COc2cccc3c2CCNC3=O)c1,·,2.0,-7.7,·,·,7.2
Cc1cc(N2CCCC2)nc2ccc(NC(=S)NCCCN3CCC(C)CC3)cc12,-2.1,-15.0,-83.4,54.2*,13.8,-14.9
Cc1cccc(-c2cccc(NC(=O)C3CCCN(C(=O)c4csc(C)n4)C3)c2)c1 (stereo not given),-3.3,-1.4,4.6,59.8*,38.5,17.9
CC1=NN(c2ccccc2)C(=O)/C1=C\c1ccc(Oc2ccc([N+](=O)[O-])cc2[N+](=O)[O-])cc1,16.2*,39.5,4.8,26.0,24.3,2.9
CCc1cccc(CC)c1NC(=O)C1CC(=O)N(c2ccc3c(c2)OCCO3)C1 (stereo not given),0.9,21.8,68.9*,13.8,4.3,2.6
SMILES,HSP90 inh,TROY NFkB inh,TWEAK-Fn14 inh,HSF1 activator,HSF1 inhib,LMP1 NFkB inh
Cc1c(C(=O)NCc2cccc(C(F)(F)F)c2)sc(=O)n1Cc1ccc(C(=O)N(C)C)cc1,·,6.9,0.1,·,·,·
CCc1cccc(CC)c1NC(=O)/C(C#N)=C/c1ccccc1C(F)(F)F,-0.9,42.2,82.8*,83.1*,67.1,2.7
CC(C)c1nnc(NC(=O)c2nc(S(=O)(=O)Cc3ccccc3)ncc2Cl)s1,8.4,32.4,93.7*,-86.9,-85.9*,10.7
CC1CCN(C(=O)CSc2nc3ccccc3s2)CC1,-5.5,-74.9,1.0,53.7*,29.7,-2.9
CCc1[nH]nc(C(=O)NC2CCCc3c2cnn3-c2cc(C)cc(C)c2)c1C (stereo not given),2.6,57.7*,-20.2,-16.8,-23.6,-3.0
CC1CCCC(C)N1C(=O)CN1C(=O)NC2(CCCCCC2)C1=O (stereo not given),·,-8.4,-2.3,·,·,-3.9
Cc1nc2cc(NCc3nc4ccccc4n3Cc3ccccc3)ccc2n1C,16.4*,87.2*,89.9*,-4.5,6.6,-3.6
COc1ccccc1C#CC1=CC(=O)CC(C)(C)C1,·,-13.2,-10.1,·,·,-8.6
CCOc1ccccc1CN1CCN(Cc2cn(C)nc2-c2ccccc2)CC1CCO (stereo not given),-2.2,-2.9,1.9,82.4*,43.2,0.7
COCC(C)NS(=O)(=O)c1ccccc1 (stereo not given),2.7,1.6,-3.1,2.5,-1.1,-6.4
COCCN(C(=S)Nc1c(C)cccc1C)C(C)c1cccnc1 (stereo not given),0.0,6.8,-1.6,-62.1,-51.8*,-2.6
Cc1c(C=O)c2ccccn2c1C(=O)c1cccs1,4.2,-1.5,-25.0,-25.4,-19.2,10.8
Cc1nc2ccc(NC(=O)N3CCSCC3)cc2s1,8.0,1.8,-7.5,-63.7,-59.7*,-5.0
O=C(NCCN1Cc2ccccc2C1=O)c1cccs1,1.8,-13.3,-9.3,61.5*,41.9,-8.0
O=c1c2ccccc2oc2ccc(-c3ccc4cc[nH]c4c3)cc12,·,-38.4,35.2,·,·,-60.9
COc1ccc(/C=C/c2cc(-c3ccc(C)cc3)o[n+]2C)cc1,3.0,26.4,58.4*,-0.8,3.1,11.2
Cc1nc2ccc(C(=O)Nc3ccc4c(c3)OCC(=O)N4)cn2c1N(C)C(=O)CCc1ccccc1,·,6.1,-7.5,·,·,·
COc1cccc(C(=O)CC(=O)C(=O)Nc2cc(OC)c(OC)c(OC)c2)c1,2.6,·,·,-62.3,-57.5*,·
Cc1cccc(NC(=O)CN2C(=O)N/C(=C/c3ccc(C)s3)C2=O)c1,3.1,-37.7,0.8,12.8,5.4,5.6
O=c1[nH]c2cc(Cl)c(Cl)cc2o1,·,13.4,-20.9,·,·,-1.3
O=C(/C=C/c1cccc([N+](=O)[O-])c1)n1cnc2ccccc21,-3.8,20.4,102.6*,231.2*,207.0,6.5
CC1CCCC(NC(=O)COC(=O)c2c[nH]c(=O)[nH]c2=O)C1C (stereo not given),-0.7,·,54.8*,·,·,2.4
CC1(C(=O)NS(=O)(=O)c2ccc(C#N)cc2)CCN1C(=O)C1(c2ccccc2)CC1 (stereo not given),·,-21.3,-6.8,·,·,·
